According to the supplement of paper PMC6522484:
± gives the standard deviation of the averaged measurements.

What was measured:
DLD1 [1] = assay: cell viability (CellTiter-Glo) relative to plate median (fraction of plate median); higher = more viable cells; settings: 5 µM; treatment time 24 h; reporter: 7TFP
Outline: (§1)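 Each entry is a luminescence signal normalised to the plate median, averaged over independent replicates. The replicate count was two, and the cells were colorectal cancer lines with stable lentiviral TCF/Wnt firefly luciferase reporters exposed to library compounds at a final 5 µM for 24 h. Firefly luciferase and CellTiterGlo were measured on parallel plates.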

HCT116 = assay: as above; settings: 5 µM; treatment time 24 h; reporter: TCF4/Wnt
Outline: as §1

SW480 [2] = assay: as above; settings: 5 µM; treatment time 24 h; reporter: 7TFP
Outline: as §1

DLD1 [3] = assay: TCF/Wnt firefly luciferase reporter signal relative to plate median (fraction of plate median); higher = higher Wnt reporter signal; settings: 5 µM; treatment time 24 h; reporter: 7TFP
Outline: as §1

SW480 [4] = assay: as above; settings: 5 µM; treatment time 24 h; reporter: 7TFP
Outline: as §1

## NCCCS(=O)(=O)O
DLD1 [1]
  cell viability: 0.999 ± 0.044
HCT116
  cell viability: 0.993 ± 0.052
SW480 [2]
  cell viability: 0.974 ± 0.011
DLD1 [3]
  TCF/Wnt firefly luciferase reporter signal: 0.969 ± 0.14
SW480 [4]
  TCF/Wnt firefly luciferase reporter signal: 1.11 ± 0.05

## O=C1[C@H](CC[C@H](O)c2ccc(F)cc2)[C@@H](c2ccc(O)cc2)N1c1ccc(F)cc1
DLD1 [1]
  cell viability: 0.828 ± 0.15
HCT116
  cell viability: 1.01 ± 0.063
SW480 [2]
  cell viability: 0.961 ± 0.084
DLD1 [3]
  TCF/Wnt firefly luciferase reporter signal: 0.952 ± 0.17
SW480 [4]
  TCF/Wnt firefly luciferase reporter signal: 0.919 ± 0.11

## O=C(Oc1cc(O)cc2c1C[C@@H](OC(=O)c1cc(O)c(O)c(O)c1)[C@@H](c1cc(O)c(O)c(O)c1)O2)c1cc(O)c(O)c(O)c1
DLD1 [1]
  cell viability: 1.06 ± 0.028
HCT116
  cell viability: 1.1 ± 0.12
SW480 [2]
  cell viability: 1.04 ± 0.021
DLD1 [3]
  TCF/Wnt firefly luciferase reporter signal: 0.89 ± 0.0071
SW480 [4]
  TCF/Wnt firefly luciferase reporter signal: 0.951 ± 0.048

## CC(C)CCC[C@@H](C)[C@H]1CC[C@H]2[C@@H]3CC=C4CC(=O)CC[C@]4(C)[C@H]3CC[C@]12C
DLD1 [1]
  cell viability: 1 ± 0.026
HCT116
  cell viability: 1.015 ± 0.0071
SW480 [2]
  cell viability: 1.03 ± 0.048
DLD1 [3]
  TCF/Wnt firefly luciferase reporter signal: 0.979 ± 0.13
SW480 [4]
  TCF/Wnt firefly luciferase reporter signal: 0.974 ± 0.19

## Nc1nc(N)c2nc(-c3ccccc3)c(N)nc2n1
DLD1 [1]
  cell viability: 0.843 ± 0.047
HCT116
  cell viability: 0.898 ± 0.0042
SW480 [2]
  cell viability: 0.956 ± 0.037
DLD1 [3]
  TCF/Wnt firefly luciferase reporter signal: 1.11 ± 0.085
SW480 [4]
  TCF/Wnt firefly luciferase reporter signal: 1.05 ± 0.028

## O=c1ccc2ccc(O)cc2o1
DLD1 [1]
  cell viability: 0.995 ± 0.036
HCT116
  cell viability: 0.972 ± 0.014
SW480 [2]
  cell viability: 1.03 ± 0.028
DLD1 [3]
  TCF/Wnt firefly luciferase reporter signal: 0.936 ± 0.13
SW480 [4]
  TCF/Wnt firefly luciferase reporter signal: 0.935 ± 0.042

## O=C(OOC(=O)c1ccccc1)c1ccccc1
DLD1 [1]
  cell viability: 1.015 ± 0.0071
HCT116
  cell viability: 1.12 ± 0.16
SW480 [2]
  cell viability: 0.998 ± 0.031
DLD1 [3]
  TCF/Wnt firefly luciferase reporter signal: 0.96 ± 0.071
SW480 [4]
  TCF/Wnt firefly luciferase reporter signal: 1.03 ± 0.053

## CCOC(=O)c1c(C)cc(O)cc1O
DLD1 [1]
  cell viability: 1.11 ± 0.085
HCT116
  cell viability: 1.01 ± 0.09
SW480 [2]
  cell viability: 1.07 ± 0.014
DLD1 [3]
  TCF/Wnt firefly luciferase reporter signal: 1.06 ± 0.14
SW480 [4]
  TCF/Wnt firefly luciferase reporter signal: 1.08 ± 0.042

## CC1(C)CC2C1CC[C@]1(CBr)CCC3C(CC(=O)O)C(=O)O[C@@]32C1 (stereo not given in full) [BROMO-3-HYDROXY-4-(SUCCIN-2-YL)-CARYOLANE gamma-LACTONE]
DLD1 [1]
  cell viability: 0.95 ± 0.085
HCT116
  cell viability: 1.03 ± 0.079
SW480 [2]
  cell viability: 0.987 ± 0.033
DLD1 [3]
  TCF/Wnt firefly luciferase reporter signal: 1.08 ± 0.035
SW480 [4]
  TCF/Wnt firefly luciferase reporter signal: 1.095 ± 0.0071

## C[C@]12CCC(=O)C=C1C=C[C@@H]1[C@@H]2CC[C@@]2(C)[C@H]1CC[C@@]21CCC(=O)O1
DLD1 [1]
  cell viability: 0.884 ± 0.075
HCT116
  cell viability: 0.899 ± 0.049
SW480 [2]
  cell viability: 0.969 ± 0.044
DLD1 [3]
  TCF/Wnt firefly luciferase reporter signal: 1.1 ± 0.071
SW480 [4]
  TCF/Wnt firefly luciferase reporter signal: 1.025 ± 0.0071

## COC(=O)C(N)CS (stereo not given)
DLD1 [1]
  cell viability: 0.972 ± 0.054
HCT116
  cell viability: 0.965 ± 0.092
SW480 [2]
  cell viability: 1 ± 0.036
DLD1 [3]
  TCF/Wnt firefly luciferase reporter signal: 0.836 ± 0.039
SW480 [4]
  TCF/Wnt firefly luciferase reporter signal: 0.91 ± 0.03

## C[C@]1(O)CC(=O)c2c(ccc3c2C(=O)c2cccc(O)c2C3=O)C1 [Tetrangomycin; Benzanthramycin; LL-AE-705-Y]
DLD1 [1]
  cell viability: 0.822 ± 0.019
HCT116
  cell viability: 0.978 ± 0.14
SW480 [2]
  cell viability: 1 ± 0.067
DLD1 [3]
  TCF/Wnt firefly luciferase reporter signal: 0.853 ± 0.065
SW480 [4]
  TCF/Wnt firefly luciferase reporter signal: 1.01 ± 0.045

## CN(C)[C@@H]1C(O)=C(C(N)=O)C(=O)[C@@]2(O)C(O)=C3C(=O)c4c(O)cccc4[C@@](C)(O)[C@H]3C[C@@H]12
DLD1 [1]
  cell viability: 0.988 ± 0.074
HCT116
  cell viability: 1.04 ± 0.093
SW480 [2]
  cell viability: 1 ± 0.024
DLD1 [3]
  TCF/Wnt firefly luciferase reporter signal: 0.911 ± 0.11
SW480 [4]
  TCF/Wnt firefly luciferase reporter signal: 0.839 ± 0.031

## CCOC(=O)N1CCC(=C2c3ccc(Cl)cc3CCc3cccnc32)CC1
DLD1 [1]
  cell viability: 0.987 ± 0.047
HCT116
  cell viability: 0.896 ± 0.064
SW480 [2]
  cell viability: 0.962 ± 0.068
DLD1 [3]
  TCF/Wnt firefly luciferase reporter signal: 1.08 ± 0.19
SW480 [4]
  TCF/Wnt firefly luciferase reporter signal: 0.94 ± 0.032

## CC1(C)[C@@H](O)CC[C@]2(C)[C@H]3C(=O)C=C4[C@@H]5C[C@@](C)(C(=O)O)CC[C@]5(C)CC[C@@]4(C)[C@]3(C)CC[C@@H]12
DLD1 [1]
  cell viability: 1.01 ± 0.059
HCT116
  cell viability: 1.03 ± 0.098
SW480 [2]
  cell viability: 1.05 ± 0.057
DLD1 [3]
  TCF/Wnt firefly luciferase reporter signal: 1.04 ± 0.22
SW480 [4]
  TCF/Wnt firefly luciferase reporter signal: 1.12 ± 0.13
